# HT1080NT lethal – kills 2HG-producing HT-1080-NT fibrosarcoma cells | 360,000 compounds, 1.6% hits | Potency, µM (highest dose often 46.1 µM), without a hit: at the highest dose activity, negative = less viability, hits mostly cytotoxic | AID 686970 | HT-1080-NT fibrosarcoma viability, CellTiter-Glo ATP luminescence, 48 h;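 note: NT is the 2HG producing partner of a matched IDH1 knockdown line; 0% = DMSO-treated cells and -100% = media-only wells without cells; nearly all actives have a fitted effect of over 55% in size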
#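 HT-1080-NT; 750 cells/well; 5% FBS RPMI; 48 h compound, 37 degrees C; CellTiter-Glo luminescence; curve fitting and curve-class assignment.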
# KB-V1 cytotox – kills drug-selected multidrug resistant KB-V1 cells; KB-V1 MDR cells viability, CellTiter-Glo, 72 h; Potency, µM (doses to about 46.1 µM), hits mostly cytotoxic; 400,000 compounds, 3.4% hits; AID 1347076; note: nearly all actives have a fitted effect of over 60% in size
#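 Following 72 h at 37 degrees C with compound, KB-V1 cell viability was read by CellTiter-Glo luminescence, medium being phenol-red-free DMEM plus 10% FBS; concentration-response parameters came from normalized, curve-fitted qHTS data.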
# KB-3-1 cytotox – KB-3-1 parental cell cytotoxicity | Potency, µM (doses to about 46.1 µM), actives largely listed as cytotoxic | 400,000 compounds, 1.4% hits | KB-3-1 viability, CellTiter-Glo ATP luminescence, 72 h; note: nearly all actives have a fitted effect of over 60% in size
#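 Cytotoxicity in the drug-sensitive parental line KB-3-1 was scored as loss of CellTiter-Glo luminescence following 72 h incubation with compound. Values come from curve fitting of normalized concentration-response data.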
# DT40 TDP1 no CPT – qHTS for Inhibitors of human tyrosyl-DNA phosphodiesterase 1 (TDP1): qHTS in cells in absence of CPT. Potency, µM (doses to about 46.2 µM), inactives show top-dose activity change, negative = growth inhibition, most hits filed as inhibitors. 420,000 compounds, 15% hits. AID 686978, 2013. DT40 Tdp1-/- hTDP1 cells, no CPT, ATP luminescence, 48 h; note: nearly all actives have a fitted effect of over 55% in size
#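 DT40 Tdp1-/-;hTDP1 cells, no CPT (DMSO vehicle only), 400 cells/well; compounds pin-transferred; ≥48 hr, 37 °C; CellTiter-Glo 30 min RT dark, luminescence read.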
# HT1080 IDH1KD tx – HT-1080 IDH1 knockdown cell toxicity (counter line); HT-1080 IDH1 knockdown viability, ATP luminescence, 48 h; Potency, µM (doses to about 46.1 µM), inactives show at the top dose activity, negative = toxicity, most hits filed as cytotoxic; 360,000 compounds, 2% hits; AID 686971;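 note: 0% = DMSO wells and -100% = cell-free medium wells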
#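 In this qHTS, HT-1080 cells depleted of IDH1 are exposed for 48 h at 37 °C to compound titrations. Toxicity is scored from CellTiter-Glo luminescence, with DMSO as full viability and medium alone as none.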
# DT40 TDP1 CPT – growth inhibition of DT40 Tdp1-/-;hTDP1 cells with camptothecin (screen for TDP1 inhibitors) | chicken DT40 Tdp1-/-;hTDP1 cells + 20 nM CPT, ATP luminescence, 48 h | Potency, µM (highest dose often 46.2 µM), for the others: at the top dose activity change, negative = growth inhibition, actives largely listed as inhibitors | 420,000 compounds, 12% hits | AID 686979; note: nearly all actives have a fitted effect of over 55% in size
#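 Chicken DT40 Tdp1-/- cells complemented with human TDP1, 400 cells/well, exposed to compounds plus 20 nM camptothecin for at least 48 h at 37 C; viability read as ATP content by CellTiter-Glo luminescence.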
# * marks the source's active call; other numbers are inactive results; i = inactive; ? = inconclusive; . = no result shown; ! = a repeat was not active; [ ] = remark or other dose. Compounds with a hit are over-represented: about 19% of the library has one in this group of screens. Calls come from the whole dose curve; as a rule, active = well fitted curve in the direction sought with a large enough effect; inconclusive = small, poorly fitted or top-dose-only effect, or another doubt; inactive = no such curve, though single readings can be large; an effect the other way counts as inactive or inconclusive. Unless noted, % is set by controls: 0 for no effect and ±100 for the full control effect; potency is the fitted concentration of half-maximal effect.
SMILES,HT1080NT lethal,KB-V1 cytotox,KB-3-1 cytotox,DT40 TDP1 no CPT,HT1080 IDH1KD tx,DT40 TDP1 CPT
Nc1ccc(N(c2ccccc2)c2ccc(N)cc2)cc1,16.4µM*,?,?,13µM*,20.6µM*,16.4µM*
COc1cccc(CN2C(=O)C3(SCC(=O)N3c3ccc(C)c(Cl)c3)c3ccccc32)c1 (configuration not stated),.,13µM*,13µM*,.,.,.
CCCCCCCCCC[n+]1ccc(/C=C/c2c(C)[nH]c3ccccc23)c2ccccc21,.,?,5.8µM*,1µM*,.,0.794µM*
CCCCCCCn1c(NC(=O)CC)nc2ccccc21,-25.0%,9.2µM*,?,20.6µM*,?,?
Cn1c2ccccc2c2n[nH]c(=S)nc21,-0.1%,6.51µM*,?,?,14.3%,14.2%
CCOC(=O)c1[nH]cnc1N=Nc1c(O)ccc2ccccc12,5.8µM*,?,i,5.8µM*,6.51µM*,5.17µM*
O=c1[nH]ncc(N/N=C\c2cccs2)c1Cl,-4.1%,3.26µM*,?,-27.6%,-10.5%,2.2%
CN1C(=O)CC(c2cn(Cc3ccccc3)c3ccccc23)C1=O (configuration not stated),-11.3%,?,i,-5.9%,-0.1%,-0.1%
COc1cc2oc(=O)cc(CN3CCN(c4ccccc4F)CC3)c2cc1Cl,19.5%,i,i,?,23.4%,?
CCOc1nc(SCCOc2ccc(Cl)cc2Cl)nc(N(C)C)n1,26.2%,20.6µM*,i,?,5.2%,?
O=C(Nc1nc2ccccc2n1CCOc1ccccc1Cl)c1ccccc1,.,i,i,?,.,?
CC1(C)Cc2cccc(OCC(=O)Nc3ccccc3C(F)(F)F)c2O1,1.3%,i,i,-1.1%,-1.9%,-21.5%
CCOc1cccc(C2CC(=O)Nc3cc4c(cc32)OCCO4)c1 (configuration not stated),.,.,.,5.8µM*,.,5.17µM*
Cn1c(SCC(=O)Nc2cccc(Br)c2)nnc1-c1cc2ccccc2o1,-4.0%,16.4µM*,i,-25.4%,0.6%,-18.0%
O=C(NCc1ccc(F)cc1)c1cc(C2CCCCN2S(=O)(=O)c2cccs2)on1 (configuration not stated),27.2%,i,i,?,20.6%,-24.8%
CSCC[C@H](NC(=O)[C@H](Cc1ccccc1)n1c(=O)[nH]c2ccccc2c1=O)C(=O)NCC1CCC(C(=O)O)CC1 (some centres not stated),-0.3%,i,i,5.0%,3.9%,-0.2%
N#CCCn1c(=O)c(-c2cccs2)nc2cnc(N3CCNCC3)nc21,.,.,.,3.66µM*,.,?
CN(C)S(=O)(=O)c1ccc2c(c1)/C(=C/c1cc3c([nH]1)CCCC3)C(=O)N2,13.1%,?,i,3.26µM*,-11.1%,4.61µM*
O=C(Cn1ccn(-c2cccc(Cl)c2)c(=O)c1=O)NCCc1ccccc1,.,.,.,-0.1%,.,0.7%
N#Cc1ccc(C(=O)Nc2ccn(-c3ccccc3)n2)cc1,-18.8%,i,i,?,?,?
C=CCNc1nc(Cl)nc(Nc2ccc(OC)cc2)n1,?,13µM*,i,-15.5%,-27.5%,-19.0%
Cc1oc(-c2cccc(NC(=O)c3ccccn3)c2)nc1CNC(=O)c1cc(F)c(F)cc1F,.,.,.,-14.5%,.,-9.7%[9.04 µM]
CC(CC(=O)N(C)c1c(N)n(Cc2ccccc2)c(=O)[nH]c1=O)c1ccccc1 (configuration not stated),1.1%,i,i,-4.5%,-4.0%,-1.4%
CCc1cccc(C)c1NC(=O)Cn1ncc2c3ccccc3n(Cc3ccccc3)c2c1=O,.,i,i,8.2µM*,.,10.3µM*
Cc1ccccc1Cn1ccn(-c2ccc(F)c(F)c2)c(=O)c1=O,.,.,.,1.8%,.,25.7%
SMILES,HT1080NT lethal,KB-V1 cytotox,KB-3-1 cytotox,DT40 TDP1 no CPT,HT1080 IDH1KD tx,DT40 TDP1 CPT
CCCCCCCCn1c(N2CCN(c3cccc(Cl)c3)CC2)nc2c1c(=O)[nH]c(=O)n2C,-4.2%,13µM*,i,?,0.0%,?
COc1ccc(NC(=O)Cn2ccn(-c3ccc(C)c(C)c3)c(=O)c2=O)cc1Cl,.,.,.,-7.2%,.,-9.9%
O=C(Nc1cc(Cl)cc(Cl)c1)N1CCCN(Cc2ccccc2)CC1,20.6µM*,?,i,?,?,-13.6%
CC1CCCN(c2ccc(C(=O)Nc3ccc4c(c3)OCO4)cc2[N+](=O)[O-])C1 (configuration not stated),-10.4%,i,i,20.6µM*,?,?
COc1ccccc1OCCCn1c(C2CC(=O)N(c3ccccc3Cl)C2)nc2ccccc21 (configuration not stated),.,?,i,6.51µM*,.,13µM*
CCOC(=O)/C(C#N)=C/c1c(OCC)n(CC)c2ccccc12,3.6%,7.31µM*,i,?,-1.1%,?
CCN(c1ccccc1)c1nnc(NC(=O)Nc2ccc(Br)cc2F)s1,.,?,i,?,.,?
C=CC[C@@H](CC(=O)N[C@@H](CO)Cc1ccccc1)C(=O)N[C@H](COC(=O)[C@@H](CC=C)Cc1ccc(F)cc1)Cc1ccccc1,0.9%,i,i,?,-2.4%,?
O=C(Nc1ccncc1)c1ccc(-c2ccccc2)cc1,-9.6%,i,23.1µM*,2.91µM*,-23.8%,3.26µM*
CCCc1ccc(OCc2ccc(C(=O)N/N=C/c3cccnc3)o2)cc1,2.4%,i,i,-20.5%,5.8%,-22.5%
COc1ccccc1CNC(=O)CSc1ccsc1[N+](=O)[O-],2.4%,i,i,-15.9%,-5.6%,?
COc1cccc(CN(CCC(=O)O)Cc2cccc(OC)c2)c1,1.0%,i,i,?,-13.6%,2.5%
Cc1c(C(=O)NCCc2ccncc2)cnn1-c1nccc(-c2ccccc2C(F)(F)F)n1,.,.,.,-57.1%,.,?
O=C(O)C1(O)C[C@H](O)C(O)[C@@H](O)C1 (some centres not stated),23.3%,i,i,16.2%,1.1%,-5.9%
